We go through 8 molecules from PubChem BioAssay (Tox21).

Assay [1] is described as follows: Nuclear factor erythroid 2-related factor 2/antioxidant responsive element (Nrf2/ARE) small molecule agonists: qHTS cell viability counter screen in human keratinocytes (AID 1919968; active means well fitted curve in the direction sought with a large enough effect in the repeat runs; an effect the other way counts as inactive or inconclusive; further: nearly all actives have a fitted effect of over 55% in size; further: potency means the concentration at half of the fitted maximal effect). The essentials:
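Cytotoxicity was multiplexed with the Nrf2/ARE luciferase assay in the same wells. Stably transfected HaCaT keratinocytes were treated with test compounds for 23 h at 37 C. Cell viability was then measured by CellTiter-Fluor fluorescence.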
For orientation: In qHTS, concentration-response curves come from the screen itself.

Assay [2] in a line: Nuclear factor erythroid 2-related factor 2/antioxidant responsive element (Nrf2/ARE) small molecule agonists: luciferase reporter gene qHTS assay in human keratinocytes (AID 1919969; further: nearly all actives have a fitted effect of over 35% in size; further: potency means the concentration at half of the fitted maximal effect). (A reporter such as luciferase makes a cellular process visible.)
Assay [3] concerns the target Gonadotropin-releasing hormone receptor (Homo sapiens) (UniProt P30968). Description: Human gonadotropin-releasing hormone receptor (GnRHR) small molecule agonists, calcium flux assay in GnRHR-HEK293 cells (AID 1920063). Further: nearly all actives have a fitted effect of over 35% in size. The method, boiled down:
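Agonist activity was measured as intracellular calcium flux in HEK293 cells engineered to stably express human GnRHR. After dye loading for 1 hour at 37 C, compounds in DMSO were added and fluorescence was followed for 3 minutes.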
On the technique in general: A change in cytosolic calcium serves as a functional read-out for many receptors and channels.

Assay [4] concerns the target KiSS-1 receptor (Homo sapiens) (UniProt Q969F8). Description: Human kisspeptin (KISS1R) small molecule agonists, calcium flux assay in KISS1R-HEK293 cells (AID 1920064; active means well fitted curve in the direction sought with a large enough effect in the repeat runs; an effect the other way counts as inactive or inconclusive). The essentials: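 Agonist activity is monitored as intracellular calcium rise in engineered HEK293 cells carrying human KISS1R. Cells are dye-loaded for 1 h at 37 C before compound addition, and fluorescence is recorded for 3 min.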

A short description of assay [5]: G protein-coupled receptor (GPCR) small molecule agonists, calcium flux assay: HEK293 wild type cell line counter screen (AID 1920065). The essentials:
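Seed cells, incubate 18 h (37 C, 5% CO2); add calcium dye, 1 h at 37 C; pin-transfer compounds, ATP control or DMSO; read fluorescence 480/540 nm each second for 3 min.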

Assay [6] can be described thus: p53 small molecule agonists, cell-based qHTS assay with human liver microsomes: qHTS cell viability counter screen (AID 1963579). Further: nearly all actives have a fitted effect of over 45% in size. The method, boiled down: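 Tox21 library compounds, delivered from DMSO stocks, were tested on p53RE-bla cells together with 0.5 mg/mL human liver microsomes and 0.5 mg/mL NADPH (final) over 16 h at 37 C; CellTiter-Glo luminescence served as the cytotoxicity measure.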

A short description of assay [7]: p53 small molecule agonists, cell-based qHTS assay with rat liver microsomes: qHTS cell viability counter screen (AID 1963580). Further: nearly all actives have a fitted effect of over 45% in size. The method, boiled down: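 Cytotoxicity counter screen: intracellular ATP measured by CellTiter-Glo luminescence in the same wells as the beta-lactamase reporter read, on HCT-116 p53RE-bla cells exposed 16 h at 37 C to compounds with rat liver microsomes and NADPH, each 0.5 mg/mL final.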

The target of assay [8] is 5-hydroxytryptamine receptor 2A (Homo sapiens) (UniProt P28223). Put plainly: 5-hydroxytryptamine receptor 2A (HTR2A) small molecule agonists, cell-based qHTS assay (AID 1963587). Further: nearly all actives have a fitted effect of over 30% in size. Further: potency means the concentration at half of the fitted maximal effect. The essentials: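 CHO cells stably expressing human HTR2A, plated 18 h, loaded with calcium dye 1 h at 37 C. Agonist mode: compounds added and intracellular calcium fluorescence recorded kinetically for 2 min at 1 sec intervals.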

Assay [9] concerns the target Muscarinic acetylcholine receptor M1 (Homo sapiens) (UniProt P11229). Put plainly: Cholinergic receptor muscarinic 1 (CHRM1) small molecule antagonists, cell-based qHTS assay (AID 1963588). Further: nearly all actives have a fitted effect of over 40% in size. Further: potency means the concentration at half of the fitted maximal effect. The essentials: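 Compounds were tested at 15 concentrations in three independent runs. Dye-loaded CHRM1-CHO cells were exposed 5 min at room temperature before stimulation by acetylcholine added at 50nM. Intracellular calcium was read kinetically on FDSS for 3 min.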

Assay [10] has the same target. Put plainly: Cholinergic receptor muscarinic 1 (CHRM1) small molecule agonists, cell-based qHTS assay (AID 1963589). Further: nearly all actives have a fitted effect of over 35% in size. The essentials: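 Cells were plated and incubated 18 h at 37 C/5% CO2, loaded with calcium dye for 1 h at 37 C, then treated with compounds in DMSO. Fluorescence was recorded kinetically at 1 sec intervals.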
Assay [11] can be described thus: cAMP Responsive Elements (CRE) small molecule agonists, cell-based qHTS assay (AID 1963590). The essentials: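 Cells carrying a CRE-driven beta-lactamase reporter (HEK 293T) are seeded, incubated overnight (18 h), and treated with test compounds for 3 h at 37 C; reporter activity is then detected with a FRET substrate after 2 h at room temperature.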
Assay [12] can be described thus: cAMP Responsive Elements (CRE) small molecule antagonists, cell-based qHTS assay (AID 1963591; active means well fitted inhibition curve with a large enough effect in the signal ratio in the repeat runs, not every such curve was filed as active; the % refers to the signal ratio). The essentials:
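Cells (CRE-bla HEK 293T, DMEM with 10% dialyzed FBS and 25 mM HEPES) are seeded and incubated 18 h. Compounds are added with NKH477 agonist at 0.25 uM final for 3 h, then FRET substrate for 2 h.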

For assay [13], the target named is Beta-2 adrenergic receptor (Homo sapiens) (UniProt P07550). Description: Adrenergic beta2 receptor (ADRB2) small molecule agonists, cell-based qHTS assay (AID 1963593).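 Further: CHO cells stably overexpressing human ADRB2.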 The method, boiled down:
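CHO cells stably over-expressing ADRB2 were plated overnight at 37C, then dosed with compounds plus a stimulation mix containing 100uM IBMX and 25uM Ro-20-1724 for 0.5hr at room temperature. cAMP was measured by HTRF competition, 1hr.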

The target in assay [14] is D(2) dopamine receptor (Homo sapiens) (UniProt P14416). Put plainly: Dopamine D2 receptor (DRD2) small molecule agonists, cell-based qHTS assay (AID 1963594). Further: nearly all actives have a fitted effect of over 35% in size. The essentials:
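HEK293 cells stably expressing human DRD2, pre-treated with PDE inhibitor Ro20-1724 (0.1 mM final) and compound 10 min at room temperature, then stimulated with NKH477 (200nM […]) for 30 min. cAMP read by HTRF (665/620 nm).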

Assay [15] in a line: p53 small molecule agonists, cell-based qHTS assay: qHTS cell viability counter screen (AID 1963581). Further: nearly all actives have a fitted effect of over 45% in size. The essentials: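 Viability was counter-screened in parallel with the p53 agonist reporter by measuring intracellular ATP luminescence in the same HCT-116 p53RE-bla wells after 16 h compound treatment at 37 C.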
Assay [16] has as its target 5-hydroxytryptamine receptor 2A (Homo sapiens) (UniProt P28223). Description: 5-hydroxytryptamine receptor 2A (HTR2A) small molecule antagonists, cell-based qHTS assay (AID 1963586). Further: nearly all actives have a fitted effect of over 45% in size. The method, boiled down:
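CHO cells stably expressing human HTR2A were plated for 18 h at 37 C, then loaded with calcium dye for 1 h. Compounds were preincubated 5 min at room temperature before DOI (4 nM solution) was added. Kinetic fluorescence was read for 3 min.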

For assay [17], the target named is Beta-2 adrenergic receptor (Homo sapiens) (UniProt P07550). Description: Adrenergic beta2 receptor (ADRB2) small molecule antagonists, cell-based qHTS assay (AID 1963592). Further: series mostly up to about 92 µM; nearly all actives have a fitted effect of over 50% in size. The method, boiled down:
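Assay format: CHO-ADRB2 cells, 18-20hr seeding at 37C/5% CO2, then compound plus 1nM isoproterenol agonist mix for 0.5hr RT. Homogeneous time-resolved fluorescence cAMP detection after 1hr, expressed as 665/615 nm ratio.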

The target of assay [18] is D(2) dopamine receptor (Homo sapiens) (UniProt P14416). Put plainly: Dopamine D2 receptor (DRD2) small molecule antagonists, cell-based qHTS assay (AID 1963595; active means well fitted inhibition curve with a large enough effect in the signal ratio in the repeat runs, with a control signal flat; the % refers to the signal ratio). The essentials:
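Antagonist mode in DRD2-HEK293 cells: after compound addition with 0.1 mM Ro20-1724, cells received quinpirole (12 nM) and NKH477 (200 nM) for 30 min at room temperature; HTRF cAMP read after 1 h detection.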

A number with no mark means an inactive call. Results filed as inconclusive are left out. Active and inactive are the calls of the source. Unless noted, the call rests on the fitted dose curve.

Sequence of 5-hydroxytryptamine receptor 2A (Homo sapiens) (P28223 whole entry, looked up): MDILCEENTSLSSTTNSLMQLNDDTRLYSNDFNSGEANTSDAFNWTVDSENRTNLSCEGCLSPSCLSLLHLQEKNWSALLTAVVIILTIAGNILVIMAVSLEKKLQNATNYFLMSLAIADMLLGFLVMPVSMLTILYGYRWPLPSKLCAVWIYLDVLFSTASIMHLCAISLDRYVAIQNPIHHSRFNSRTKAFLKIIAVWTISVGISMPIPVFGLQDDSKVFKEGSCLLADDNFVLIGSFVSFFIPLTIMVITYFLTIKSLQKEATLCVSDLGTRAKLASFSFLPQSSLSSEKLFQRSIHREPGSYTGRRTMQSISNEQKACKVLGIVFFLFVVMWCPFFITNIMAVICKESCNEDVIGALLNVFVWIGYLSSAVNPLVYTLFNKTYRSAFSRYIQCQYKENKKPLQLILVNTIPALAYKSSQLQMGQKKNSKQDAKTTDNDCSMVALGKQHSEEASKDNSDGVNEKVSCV
Sequence of Beta-2 adrenergic receptor (Homo sapiens) (P07550 whole entry, looked up): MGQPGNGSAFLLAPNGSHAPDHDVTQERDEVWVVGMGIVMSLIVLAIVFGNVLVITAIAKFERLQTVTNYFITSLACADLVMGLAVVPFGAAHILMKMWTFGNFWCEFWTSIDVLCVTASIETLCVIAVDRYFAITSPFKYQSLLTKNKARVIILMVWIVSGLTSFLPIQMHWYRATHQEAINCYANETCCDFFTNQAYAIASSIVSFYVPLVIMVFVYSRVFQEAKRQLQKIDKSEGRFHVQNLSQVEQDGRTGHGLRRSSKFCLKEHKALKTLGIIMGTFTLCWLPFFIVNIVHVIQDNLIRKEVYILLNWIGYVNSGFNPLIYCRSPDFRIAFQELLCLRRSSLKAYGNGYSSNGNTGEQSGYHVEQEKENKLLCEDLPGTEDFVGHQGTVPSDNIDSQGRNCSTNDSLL
Sequence of KiSS-1 receptor (Homo sapiens) (Q969F8 whole entry, looked up): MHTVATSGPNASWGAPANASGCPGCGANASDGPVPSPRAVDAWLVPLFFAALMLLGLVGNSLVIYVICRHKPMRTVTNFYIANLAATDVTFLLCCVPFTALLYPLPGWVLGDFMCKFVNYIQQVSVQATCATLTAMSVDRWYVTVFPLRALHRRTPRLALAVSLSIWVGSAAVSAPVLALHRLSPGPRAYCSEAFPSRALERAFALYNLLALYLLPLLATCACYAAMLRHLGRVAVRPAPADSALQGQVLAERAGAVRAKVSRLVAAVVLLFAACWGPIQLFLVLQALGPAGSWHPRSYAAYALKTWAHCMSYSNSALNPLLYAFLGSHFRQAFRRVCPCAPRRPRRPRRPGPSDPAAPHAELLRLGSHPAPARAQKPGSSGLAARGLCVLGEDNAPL
Sequence of Muscarinic acetylcholine receptor M1 (Homo sapiens) (P11229 whole entry, looked up): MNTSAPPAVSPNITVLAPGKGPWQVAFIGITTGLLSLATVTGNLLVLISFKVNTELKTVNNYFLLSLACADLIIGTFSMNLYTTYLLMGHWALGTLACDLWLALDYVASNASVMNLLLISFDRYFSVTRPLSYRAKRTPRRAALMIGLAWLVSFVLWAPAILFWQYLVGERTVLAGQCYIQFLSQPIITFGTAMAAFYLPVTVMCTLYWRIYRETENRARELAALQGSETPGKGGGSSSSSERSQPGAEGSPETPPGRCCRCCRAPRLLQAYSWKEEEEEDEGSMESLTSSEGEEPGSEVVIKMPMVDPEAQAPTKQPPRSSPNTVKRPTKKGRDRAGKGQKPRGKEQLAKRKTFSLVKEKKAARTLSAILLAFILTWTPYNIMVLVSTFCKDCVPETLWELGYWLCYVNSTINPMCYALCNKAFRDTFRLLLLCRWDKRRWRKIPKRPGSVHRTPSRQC
Sequence of Gonadotropin-releasing hormone receptor (Homo sapiens) (P30968 whole entry, looked up): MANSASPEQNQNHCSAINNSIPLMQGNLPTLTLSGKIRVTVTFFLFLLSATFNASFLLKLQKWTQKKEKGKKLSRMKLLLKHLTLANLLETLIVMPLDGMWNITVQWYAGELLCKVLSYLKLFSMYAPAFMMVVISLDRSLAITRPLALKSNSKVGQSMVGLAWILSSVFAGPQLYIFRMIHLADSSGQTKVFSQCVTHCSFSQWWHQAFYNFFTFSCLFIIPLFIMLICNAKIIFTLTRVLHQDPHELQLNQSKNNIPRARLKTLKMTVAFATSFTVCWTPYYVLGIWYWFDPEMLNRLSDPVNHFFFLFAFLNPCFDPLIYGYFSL
Sequence of D(2) dopamine receptor (Homo sapiens) (P14416 whole entry, looked up): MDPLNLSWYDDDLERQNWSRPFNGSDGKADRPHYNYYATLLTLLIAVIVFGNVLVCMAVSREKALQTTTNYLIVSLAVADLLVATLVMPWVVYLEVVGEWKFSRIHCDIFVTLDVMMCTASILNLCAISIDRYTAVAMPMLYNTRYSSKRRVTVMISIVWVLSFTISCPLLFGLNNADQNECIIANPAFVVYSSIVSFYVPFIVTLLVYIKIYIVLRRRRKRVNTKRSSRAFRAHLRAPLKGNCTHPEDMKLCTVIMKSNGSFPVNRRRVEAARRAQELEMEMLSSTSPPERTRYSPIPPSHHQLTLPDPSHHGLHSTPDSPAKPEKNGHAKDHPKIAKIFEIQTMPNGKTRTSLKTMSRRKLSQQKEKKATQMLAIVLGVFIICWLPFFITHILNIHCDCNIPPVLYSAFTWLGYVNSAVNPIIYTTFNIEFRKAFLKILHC

Regarding `CN1CCC(OC(c2ccccc2)c2ccccc2)CC1`, the Potency result in [1], in assay [2], in assay [3], in assay [4], in assay [5] and in [6] was “inactive” each time. Further, the Potency result in assay [7], in assay [8], in [10], in [11], in assay [12] and in assay [13] was “inactive” throughout. Besides, the Potency result in [14] is “inactive”. The Potency in assay [9] was 0.0818 µM (active).
Consider `CCO[Si](CCCSSSSCCC[Si](OCC)(OCC)OCC)(OCC)OCC`, for which the figures for the Potency in assay [1] and in assay [8] were 61.2 µM (active) and 49 µM (active), respectively. For the same molecule, the Potency result in assay [2], in assay [3], in [4], in assay [5], in [6] and in assay [15] was “inactive” in each case. Besides, the Potency entry in assay [16], in assay [9], in [10], in assay [17], in assay [14] and in assay [18] was “inactive” in each case.
For the molecule `O=c1[nH][nH]c2ccccc12`, the Potency result in assay [1], in assay [3], in [4], in assay [5], in assay [6] and in [7] was “inactive” in each case. The Potency result in assay [16], in assay [8], in [9], in assay [12], in [17] and in assay [14] was “inactive” in each case. Also, the Potency result in assay [18] is “inactive”. The Potency in [2] is 62.3 µM (active).
Take `C=C(C)C(=O)OCc1ccccc1`: the Potency result in assay [1], in assay [2], in assay [3], in [4], in assay [5] and in assay [6] was “inactive” each time. Moreover, the Potency result in [7], in assay [16], in assay [9], in assay [11], in assay [12] and in assay [17] was “inactive” in each case. Also, the Potency entry in assay [13], in assay [14] and in assay [18] was “inactive” each time.
Consider `[Ca+2]`, for which the Potency entry in [1], in [2], in assay [3], in assay [4], in [5] and in assay [6] was “inactive” throughout. The Potency entry in [15], in assay [16], in assay [8], in assay [9], in assay [10] and in assay [11] was “inactive” in each case. The Potency entry in [12], in [17], in assay [13], in assay [14] and in assay [18] was “inactive” each time.
As for `CC(C)N(c1ccccc1)C(C)C`, the Potency entry in assay [1], in assay [2], in assay [3], in assay [4], in assay [5] and in assay [6] was “inactive” throughout. Besides, the Potency result in assay [7], in assay [16], in [8], in assay [10], in assay [11] and in assay [17] was “inactive” in each case. Moreover, the Potency result in assay [14] and in assay [18] was “inactive” throughout.
Consider `CNc1ncnc2nc[nH]c12`, for which the Potency result in assay [1], in assay [2], in assay [3], in assay [4], in assay [5] and in [6] was “inactive” throughout. In addition, the Potency result in [7], in [16], in [8], in [10], in assay [11] and in assay [12] was “inactive” in each case. The Potency result in assay [17], in [13], in assay [14] and in assay [18] was “inactive” throughout.
Regarding `CO[C@@]1(NC(=O)Cc2cccs2)C(=O)N2C(C(=O)O)=C(COC(N)=O)CS[C@@H]21`, the Potency entry in assay [1], in assay [2], in assay [3], in assay [4], in assay [5] and in [6] was “inactive” throughout. Moreover, the Potency result in assay [15], in assay [16], in [8], in [9], in [10] and in assay [11] was “inactive” throughout. Besides, the Potency entry in [12], in assay [17], in [13], in assay [14] and in assay [18] was “inactive” in each case.
